The source of these data is PubChem BioAssay (Tox21).

Records with an inconclusive call do not appear. A number with no mark means an inactive call. Activity calls are given as the source filed them. Unless noted, calls come from the whole dose curve; as a rule, active = well fitted curve in the direction sought with a large enough effect in the repeat runs; inconclusive = weak or mixed curves; inactive = no such curve, though single readings can be large; an effect the other way counts as inactive or inconclusive.

Assay [1] is described as follows: qHTS assay to identify small molecule agonists of the vitamin D receptor (VDR) signaling pathway - cell viability counter screen (AID 743224). Note: series mostly up to about 63 µM; % is set by controls: 0 for no effect and ±100 for the full control effect; nearly all actives have a fitted effect of over 50% in size. The method, boiled down:
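VDR-bla cells, 4 h after plating, exposed to compounds for 16 h at 37C; viability then read in the same wells as CellTiter-Glo luminescence after 30 min at room temperature, following the bla FRET read.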
A general note: Quantitative high-throughput screening tests each substance at several concentrations.

A short description of assay [2]: qHTS assay to identify small molecule antagonists of the vitamin D receptor (VDR) signaling pathway - cell viability counter screen (AID 743225). Note: % is set by controls: 0 for no effect and ±100 for the full control effect; nearly all actives have a fitted effect of over 50% in size. The method, boiled down:
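Compounds were pinned onto VDR-bla HEK 293T cells together with 1-alpha,25-dihydroxyvitamin D3 at 3 nM final. After 16 h at 37C and 5% CO2 plus the reporter readout, cell viability was measured by CellTiter-Glo luminescence (30 min, room temperature).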

Assay [3] can be described thus: qHTS assay to identify small molecule agonists of the NFkB signaling pathway (AID 1159509; active = well fitted curve in the direction sought with a large enough effect in the signal ratio in the repeat runs, not every such curve was filed as active; the % refers to the signal ratio; note: series mostly up to about 61 µM; % is set by controls: 0 for no effect and ±100 for the full control effect). The method, boiled down:
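NFkB-bla ME-180 cells carry a beta-lactamase reporter under an NF-kB response element. They were plated overnight, then exposed to compounds for 5 h at 37 C. Read-out is LiveBLAzer FRET after 1.5 hr at room temperature (405 nm excitation; 460/530 nm emission).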

Assay [4] is described as follows: qHTS assay to identify small molecule agonists of the endoplasmic reticulum stress response signaling pathway (AID 1159516; active = well fitted activation curve with a large enough effect in the signal ratio in the repeat runs, not every such curve was filed as active; the % refers to the signal ratio; note: % is set by controls: 0 for no effect and ±100 for the full control effect). A digest of the protocol: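 CellSensor ESRE-bla HeLa cells, 1,500 per well, plated overnight, then exposed to compounds for 5 hr at 37 C. Beta-lactamase reporter read with LiveBLAzer B/G FRET substrate after 2 hr at room temperature, 405 nm excitation, 460 and 530 nm emission.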

Assay [5] in a line: qHTS assay to identify small molecule agonists of the endoplasmic reticulum stress response signaling pathway - cell viability counter screen (AID 1159517; calls by dose curve;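 note: HeLa cells carrying an ER stress response element beta-lactamase reporter; series mostly up to about 61 µM; % is set by controls: 0 for no effect and ±100 for the full control effect; nearly all actives have a fitted effect of over 50% in size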). A digest of the protocol:
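HeLa cells carrying an ESRE-driven beta-lactamase reporter receive compound for 5 hr at 37 C. Cell viability is then gauged with CellTiter-Glo by luminescence, 30 min at room temperature.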

The nature of assay [6]: qHTS assay to identify small molecule antagonists of the retinoid-related orphan receptor gamma (ROR-gamma) signaling pathway - cell viability counter screen (AID 1159520). Note: % is set by controls: 0 for no effect and ±100 for the full control effect; nearly all actives have a fitted effect of over 50% in size. A digest of the protocol:
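Cytotoxicity was read from cellular ATP (CellTiter-Glo luminescence) after 16 hr at 37 C with 1 uM doxycycline induction. The inducer was added 2 hr after compound transfer to Tet-on ROR gamma CHO cells.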

Assay [7] concerns the target Nuclear receptor ROR-gamma (Homo sapiens) (UniProt P51449). Nature of the assay: qHTS assay to identify small molecule antagonists of the retinoid-related orphan receptor gamma (ROR-gamma) signaling pathway (AID 1159521). A digest of the protocol: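 Test compounds were applied to Tet-on RORγ CHO cells 2 h ahead of doxycycline hyclate (1 uM final). Luciferase reporter activity was quantified by luminescence after 16 h at 37 C and 5% CO2.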

A short description of assay [8]: qHTS assay to identify small molecule agonists of the AP-1 signaling pathway - cell viability counter screen (AID 1159525; calls by dose curve; note: nearly all actives have a fitted effect of over 55% in size). A digest of the protocol:
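Luminescent ATP readout (Cell Titer Glo, 30 min RT), normalised to DMSO and tetra n-octyl ammonium bromide controls. Cells were ME-180 AP-1-bla in 0.5% dialyzed FBS Opti-MEM, with a 5 h, 37 °C compound exposure.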

A short description of assay [9]: qHTS assay to identify small molecule agonists of the AP-1 signaling pathway (AID 1159526; calls by dose curve; note: % is set by controls: 0 for no effect and ±100 for the full control effect).
In assay [10] the target is Retinoic acid receptor RXR-alpha (Homo sapiens) (UniProt P19793). Nature of the assay: qHTS assay to identify small molecule agonists of the RXR signaling pathway (AID 1159527; calls by dose curve; note: nearly all actives have a fitted effect of over 35% in size; note: potency is the fitted concentration of half-maximal effect). A digest of the protocol:
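Using 9-cis retinoic acid as the reference agonist, chemicals were tested in HEK 293T cells […] for 16 hr; substrate loading lasted 2 hr at room temperature.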

The nature of assay [11]: qHTS assay to identify small molecule agonists of the RXR signaling pathway - cell viability counter screen (AID 1159529). A digest of the protocol:
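Compounds dissolved in DMSO were pinned onto HEK 293T cells carrying a beta-lactamase reporter under RXR-alpha control and incubated 16 hr. Cytotoxicity was then quantified by CellTiter-Glo luminescence.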

Assay [12] can be described thus: qHTS assay to identify small molecule antagonists of the retinoid acid receptor (RAR) signaling pathway - cell viability counter screen (AID 1159551). Note: % is set by controls: 0 for no effect and ±100 for the full control effect; nearly all actives have a fitted effect of over 35% in size. The method, boiled down:
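C3RL4 RARE-luciferase cells, 1,000/well, incubated overnight, then dosed with compound plus 1 uM retinol (final). After 6 hr at 37 C, viability read by CellTiter-Glo ATP luminescence following 30 min at room temperature.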

Assay [13] is described as follows: qHTS assay to identify small molecule antagonists of the estrogen related receptor (ERR) signaling pathway - cell viability counter screen (AID 1224818). Note: series mostly up to about 46 µM; % is set by controls: 0 for no effect and ±100 for the full control effect. The method, boiled down:
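ERR cells, 2,000 per well, compound added after 6 h and incubated 17.5 h at 37 C. Viability read by CellTiter-Fluor fluorescence after a further 30 min at 37 C.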

The nature of assay [14]: qHTS assay to identify small molecule antagonists of the estrogen related receptor signaling pathway with the pleiotropic PPARgamma coactivator (PGC) cell viability counter screen (AID 1224822). The method, boiled down: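 PGC/ERR cells rested 6 h, then compound-treated 17.5 h at 37 C. CellTiter-Fluor added for 30 min at 37 C, viability measured by fluorescence intensity.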

Assay [15] in a line: qHTS assay to identify small molecule agonists of the retinoic acid receptor (RAR) signaling pathway (AID 1159553). Note: % is set by controls: 0 for no effect and ±100 for the full control effect. A digest of the protocol: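 C3RL4 RARE-luciferase cells were seeded at 1,000/well and grown overnight at 37 C, then exposed to compounds for 6 hr at 37 C, 5% CO2. Luciferase reagent was added and luminescence was read after 30 min at room temperature.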
The nature of assay [16]: qHTS assay to identify small molecule antagonists of the retinoic acid receptor (RAR) signaling pathway (AID 1159552). A digest of the protocol:
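Test chemicals and DMSO controls were pin-transferred onto C3RL4 cells a day after seeding; retinol (1 uM final) followed at once. Luminescent reporter output was quantified after 6 hr of co-incubation and 30 min with detection reagent.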

Assay [17] is described as follows: qHTS assay to identify small molecule antagonists of the estrogen related receptor (ERR) signaling pathway (AID 1224819). The method, boiled down:
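ERR reporter cell line (NTP) plated at 2,000 cells/well, settled 6 h at 37C/5% CO2, then exposed to LOPAC compounds for 18 h at 37C. One-Glo luciferase luminescence read after 30 min at room temperature.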

Assay [18] is described as follows: qHTS assay to identify small molecule agonists of the estrogen related receptor (ERR) signaling pathway (AID 1224820). Note: % is set by controls: 0 for no effect and ±100 for the full control effect. A digest of the protocol: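 ERR reporter cell line (from NTP), 2,000 cells/well, incubated 6 h before compound addition, then 18 h at 37 C. Luminescence measured 30 min after One-Glo reagent at room temperature.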
In assay [19] the test system is estrogen-related receptor alpha (ERRalpha) with PGC-1alpha coactivator, human. Nature of the assay: qHTS assay to identify small molecule antagonists of the estrogen related receptor signaling pathway with the pleiotropic PPARgamma coactivator (PGC) (AID 1224821; calls by dose curve). A digest of the protocol: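 PGC/ERR reporter cell line, plated 6 h before compound addition, then exposed 18 h at 37 °C. Luciferase activity read by luminescence 30 min after One-Glo addition; decrease indicates antagonism.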

Chain of Retinoic acid receptor RXR-alpha (Homo sapiens) (P19793 whole entry, looked up): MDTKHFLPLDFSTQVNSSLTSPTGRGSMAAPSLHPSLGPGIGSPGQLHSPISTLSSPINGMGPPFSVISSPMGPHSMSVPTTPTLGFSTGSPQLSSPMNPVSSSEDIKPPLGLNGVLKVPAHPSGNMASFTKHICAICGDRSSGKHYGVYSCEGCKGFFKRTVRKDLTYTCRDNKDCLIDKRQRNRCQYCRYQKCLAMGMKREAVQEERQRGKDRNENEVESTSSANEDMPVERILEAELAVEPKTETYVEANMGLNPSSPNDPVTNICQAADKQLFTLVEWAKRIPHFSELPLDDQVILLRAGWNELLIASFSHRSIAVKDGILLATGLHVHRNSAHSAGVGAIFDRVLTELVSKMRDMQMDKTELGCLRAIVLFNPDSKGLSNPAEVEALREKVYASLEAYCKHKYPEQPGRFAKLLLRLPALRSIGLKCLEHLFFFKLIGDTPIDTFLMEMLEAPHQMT

`CN1C(=O)CC[C@H]1c1cccnc1`: the result in assay [1], in assay [2], in assay [3], in [4], in assay [6] and in [8] was inactive. The outcome in assay [11], in assay [12], in assay [13] and in assay [14] was inactive. Also, the Potency entry in assay [5], in assay [7], in assay [9] and in assay [10] was “inactive” each time.
In the case of `CCc1ccccc1CC`, the molecule was classed as inactive in assay [1], in assay [3], in [4], in assay [6], in assay [8] and in [11]. Also, in [12], the result was inactive. The viability change, negative = cytotoxic in assay [2] was 4.82% [at 15.1 µM]. Moreover, the Potency entry in [5], in assay [7], in assay [9] and in assay [10] was “inactive” throughout.
In the case of `CC(C)(C)c1cc(Cc2cc(C(C)(C)C)c(O)c(C(C)(C)C)c2)cc(C(C)(C)C)c1O`, the call in assay [1], in assay [2], in assay [3], in assay [4], in [6] and in assay [8] was inactive. Moreover, the result in [11] and in [12] was inactive. In addition, the Potency entry in [5], in assay [7], in assay [9], in assay [10] and in assay [15] was “inactive” throughout.
With `CC(=O)OCc1ccco1`, the molecule was called inactive in assay [1], in [2], in assay [3], in [4], in [6] and in assay [8]. Also, the result in [11], in assay [12] and in assay [16] was inactive. The Potency result in assay [5], in assay [7], in assay [9], in [10] and in assay [15] was “inactive” throughout.
`O=C1C(c2[nH]c3ccccc3c2O)=Nc2ccccc21`: the outcome in assay [1], in assay [2], in [3], in assay [4], in [6] and in [8] was inactive. The molecule was called inactive in assay [11], in [12] and in [16]. For the same molecule, the Potency result in [5], in assay [7], in assay [9], in assay [10] and in assay [15] was “inactive” each time.
Regarding `O=C(O)c1cc2ccccc2cc1O`, the result in [1], in assay [2], in assay [3], in assay [4], in [6] and in assay [8] was inactive. The molecule was called inactive in assay [11], in assay [12] and in assay [16]. For the same molecule, the Potency result in [5], in assay [7], in assay [9], in assay [10] and in assay [15] was “inactive” throughout.
Turning to `O=C(O)c1ccccc1C(=O)O`, the outcome in assay [1], in [2], in assay [3], in assay [4], in assay [6] and in assay [8] was inactive. The result in assay [11] and in [12] was inactive. The Potency entry in [5], in assay [7], in [9], in assay [10] and in assay [15] was “inactive” throughout.
In the case of `COc1ccccc1OCC(O)CO` (stereo not drawn), the outcome in assay [1], in [2], in [3], in assay [4], in [6] and in assay [8] was inactive. Further, the call in assay [11] and in [12] was inactive. Moreover, the Potency result in [5], in assay [7], in assay [9] and in assay [10] was “inactive” throughout.
On to `O=C(O)CCCCCCCCC(=O)O`, for which the result in assay [1], in [2], in [3], in assay [4], in assay [6] and in [8] was inactive. For the same molecule, the call in assay [11] and in assay [12] was inactive. Moreover, the Potency result in [5], in assay [7], in assay [9], in assay [10] and in assay [15] was “inactive” throughout.
With `N#Cc1ccccc1`, the molecule was classed as inactive in assay [1], in assay [2], in [3], in [4], in [6] and in assay [8]. The molecule was classed as inactive in assay [11] and in [12]. For the same molecule, the Potency result in assay [5], in assay [7], in [9] and in assay [10] was “inactive” each time.
In the case of `CC(=O)CC(C)(C)O`, the outcome in [1], in [2], in [3], in assay [4], in assay [6] and in [8] was inactive. Besides, the result in [11] and in assay [12] was inactive. Also, the Potency result in assay [5], in [7], in assay [9], in [10] and in assay [15] was “inactive” in each case.
For `C=CCCCCCCCCC(=O)O`, the call in assay [1], in assay [2], in [3], in assay [4], in assay [6] and in [8] was inactive. In addition, the call in [11] and in assay [12] was inactive. In addition, the Potency entry in [5], in assay [7] and in assay [9] was “inactive” in each case. The Potency in assay [10] is 43.6 µM (active).
For the molecule `CC(C)CC(C)O` (stereo not drawn), the outcome in assay [1], in [2], in assay [3], in assay [4], in [6] and in assay [8] was inactive. Also, the outcome in assay [11], in [12] and in assay [16] was inactive. The Potency entry in [5], in assay [7], in [9], in assay [10] and in assay [15] was “inactive” each time.
For `Clc1ccccn1`, the outcome in assay [1], in [2], in assay [3], in assay [4], in assay [6] and in assay [8] was inactive. Further, the result in assay [11], in assay [12] and in assay [16] was inactive. Moreover, the Potency entry in assay [5], in assay [7], in assay [9], in assay [10] and in assay [15] was “inactive” each time.
For `CC(C)(Oc1ccc(CCNC(=O)c2ccc(Cl)cc2)cc1)C(=O)O`, the outcome in assay [1], in [2], in assay [3], in assay [4], in assay [6] and in assay [8] was inactive. Besides, the result in [11], in assay [12], in assay [13], in assay [17], in assay [18] and in assay [19] was inactive. Moreover, in assay [14], the molecule was classed as inactive. Also, the Potency entry in assay [5], in assay [7], in assay [9] and in assay [10] was “inactive” throughout.
With `CC(C)OP(=O)(CP(=O)(OC(C)C)OC(C)C)OC(C)C`, the molecule was called inactive in assay [1], in assay [2], in [3], in assay [4], in assay [6] and in [8]. Besides, the molecule was classed as inactive in [11] and in assay [12]. For the same molecule, the Potency entry in [5], in assay [7], in assay [9] and in assay [10] was “inactive” throughout.
